{"source": "PubChem BioAssay (NCATS)", "key": {"[1]": {"target": "Pyruvate kinase PKM (Homo sapiens) (UniProt P14618)", "sequence (P14618 whole entry, looked up)": "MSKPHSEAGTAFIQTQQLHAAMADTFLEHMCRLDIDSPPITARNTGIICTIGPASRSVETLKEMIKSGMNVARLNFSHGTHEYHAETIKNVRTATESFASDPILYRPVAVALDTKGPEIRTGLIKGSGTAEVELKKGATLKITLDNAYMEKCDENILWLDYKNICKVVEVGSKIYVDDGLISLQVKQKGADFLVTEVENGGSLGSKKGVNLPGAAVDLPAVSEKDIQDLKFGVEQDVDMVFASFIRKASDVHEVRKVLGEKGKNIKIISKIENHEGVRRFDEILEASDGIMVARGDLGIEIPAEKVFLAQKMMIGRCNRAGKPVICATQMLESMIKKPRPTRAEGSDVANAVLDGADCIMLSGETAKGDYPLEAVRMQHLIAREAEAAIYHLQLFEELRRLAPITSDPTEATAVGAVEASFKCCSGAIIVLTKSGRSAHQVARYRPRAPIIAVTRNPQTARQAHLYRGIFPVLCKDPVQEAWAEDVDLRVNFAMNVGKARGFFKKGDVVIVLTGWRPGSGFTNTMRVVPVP", "experiment": "qHTS Assay for Inhibitors of Human Muscle Pyruvate Kinase (AID 958)", "conditions": "purified human PKM enzyme activity", "procedure,_shortened": "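A coupled luminescent readout tracked ATP made from ADP by purified PKM2. Final conditions included 0.1 nM enzyme, PEP and ADP at 0.5 and 0.1 mM, pH 7.2 imidazole buffer with BSA, and a one-hour room-temperature reaction.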"}, "[2]": {"target": "Cytochrome P450 2C19 (Homo sapiens) (UniProt P33261)", "sequence (P33261 whole entry, looked up)": "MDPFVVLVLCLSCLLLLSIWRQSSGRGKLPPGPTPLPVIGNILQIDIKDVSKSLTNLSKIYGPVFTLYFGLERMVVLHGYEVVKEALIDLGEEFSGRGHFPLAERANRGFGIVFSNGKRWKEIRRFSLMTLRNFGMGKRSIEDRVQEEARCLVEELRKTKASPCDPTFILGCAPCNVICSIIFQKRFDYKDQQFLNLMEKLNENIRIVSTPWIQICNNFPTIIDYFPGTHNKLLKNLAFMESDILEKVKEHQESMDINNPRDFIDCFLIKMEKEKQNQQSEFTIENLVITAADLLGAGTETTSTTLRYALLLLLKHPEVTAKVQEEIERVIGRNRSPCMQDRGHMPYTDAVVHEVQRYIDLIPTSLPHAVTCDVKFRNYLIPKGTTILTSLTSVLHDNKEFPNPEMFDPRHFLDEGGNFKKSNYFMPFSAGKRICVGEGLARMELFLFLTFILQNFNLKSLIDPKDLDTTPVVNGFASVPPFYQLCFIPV", "experiment": "qHTS Assay for Inhibitors and Substrates of Cytochrome P450 2C19 (AID 899); further: nearly all actives have a fitted effect of over 60% in size", "conditions": "recombinant CYP2C19, luciferin-H EGE luminescence; series mostly up to 57.1 µM", "procedure,_shortened": "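Reactions contain 5nM enzyme, 10uM Luciferin-H EGE (KM) and 50mM KPO4; compound preincubates 10 min at 37C, NADPH regeneration starts turnover for 60 min. Luminescence after detection reagent gives activity.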"}, "[3]": {"experiment": "Confirmation and Secondary Assay for Modulators of Hemoglobin Beta Chain Splicing at IVS2 654 locus (AID 910);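 further: HeLa cells stably carrying EGFP split by mutant beta-globin IVS2-654 intron; per-well total GFP intensity by laser scanning cytometry after 2-day treatment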", "conditions": "HeLa EGFP-654 splicing reporter, GFP fluorescence, 48 h; series mostly up to 38.3 µM", "procedure,_shortened": "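Readout: per-well total peak green fluorescence (488 nm ex, 500–520 nm em) from objects 5–250 µm, reflecting correct splicing of an EGFP-654 reporter. Compounds were applied for 2 days at 37 °C to overnight-plated HeLa EGFP-654 cells; controls were DMSO and 500 nM IVS2-654 PNA.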"}, "[4]": {"experiment": "Confirmation and Secondary Assay for Modulators of Hemoglobin Beta Chain Splicing at IVS2 705 locus (AID 930)", "conditions": "HeLa EGFP-705 splicing reporter, GFP fluorescence, 48 h; series mostly up to 38.3 µM", "procedure,_shortened": "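Fluorescence gain (488 nm laser, 500-520 nm PMT) reflects restored correct splicing of a mutant IVS2-705 intron inside EGFP in stably transfected HeLa cells after 2-day compound treatment.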"}}, "note": "Inconclusive results are not listed. A call without a number means that no potency is given here. The source made the active and inactive calls. The call rests on the fitted dose curve; in most records, active means well fitted curve in the direction sought with a large enough effect; inconclusive means small, poorly fitted or top-dose-only effect, or another doubt; inactive means no such curve, though single readings can be large; an effect the other way counts as inactive or inconclusive."}
{"smiles": "N=C1Sc2ccccc2C2=NCCCN12", "values": [{"measurement": "Potency", "setting": "[1]", "value": "7.94 µM (active)"}]}
{"smiles": "NCCC(=O)NCCc1cnc[nH]1", "values": [{"measurement": "Potency", "setting": "[2]", "value": "inactive"}]}
{"smiles": "CN1C(=O)CCC1c1cccnc1", "note": "(centres undefined)", "values": [{"measurement": "outcome", "setting": "[3]", "value": "inactive"}, {"measurement": "outcome", "setting": "[4]", "value": "inactive"}]}
